Values joined by “and” are separate entries in the source; they are usually repeats but may differ in a detail not shown here. Equal values may be shown once. Unmarked numbers belong to inactive results. Results filed as inconclusive are left out. Active and inactive are the calls of the source. Unless noted, calls come from the whole dose curve; as a rule, active = well fitted inhibition curve with a large enough effect; inconclusive = small, poorly fitted or top-dose-only effect; inactive = flat fitted curve, though single readings scatter.

Experiment [1] is described as follows: Drug repurposing screens with cells derived from glioblastoma tumor samples (AID 1345199). For activity, negative = cell killing: % is set by controls: 0 for no effect and ±100 for the full control effect. Note: nearly all actives have a fitted effect of over 40% in size. Note: potency is the fitted concentration of half-maximal effect. The settings on record: GBM patient neurospheres viability, ATP luminescence, 48 h. The gist of the method:
(§1)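 Primary testing used CD133+ neurospheres from four GBM patients, seven concentrations, 48 h exposure and ATP-based viability; confirmation added three slower-growing patient lines.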

The subject of another experiment is astro (control astrocytes). The experiment is described as above. The note with it: viability, ATP luminescence, 48 h; series mostly up to 45.9 µM. An outline of the steps: as §1
Experiment [2] has as its target Nuclear receptor subfamily 1 group I member 2 (Rattus norvegicus) (UniProt Q9R1A7). The experiment is described as follows: qHTS assay for small molecule activators of the rat pregnane X receptor (rPXR) signaling pathway (AID 651751; call rule not given here; note: 0% is about no effect). The settings on record: rPXR reporter cells, luciferase (One-Glo), 24 h. On the technique in general: Quantitative high-throughput screening tests each substance at several concentrations.

The nature of experiment [3]: qHTS assay for small molecule activators of the human pregnane X receptor (PXR) signaling pathway (AID 720659; call rule not given here; note: 0% is about no effect). The note with it: DPX-2 HepG2 CYP3A4-luciferase, 24 h; series mostly up to 92.3 µM.
Where [4] appears, read: at 45.9 µM (top of the series), tumour line B.
Setting [5] is: at 45.9 µM (top of the series), tumour line D.
[6] abbreviates: at 46.1 µM (top of the series), tumour line C.
[7] abbreviates: at 46 µM (top of the series), tumour line A.
Where [8] appears, read: at 91.6 µM (top of the series), tumour line A.
The mark [9] stands for this setting: at 91.6 µM (top of the series), tumour line B.
The mark [10] stands for this setting: at 91.6 µM (top of the series), tumour line D.
Setting [11] is: at 99.2 µM (top of the series), tumour line C.

Nuclear receptor subfamily 1 group I member 2 (Rattus norvegicus), sequence (Q9R1A7 whole entry, looked up): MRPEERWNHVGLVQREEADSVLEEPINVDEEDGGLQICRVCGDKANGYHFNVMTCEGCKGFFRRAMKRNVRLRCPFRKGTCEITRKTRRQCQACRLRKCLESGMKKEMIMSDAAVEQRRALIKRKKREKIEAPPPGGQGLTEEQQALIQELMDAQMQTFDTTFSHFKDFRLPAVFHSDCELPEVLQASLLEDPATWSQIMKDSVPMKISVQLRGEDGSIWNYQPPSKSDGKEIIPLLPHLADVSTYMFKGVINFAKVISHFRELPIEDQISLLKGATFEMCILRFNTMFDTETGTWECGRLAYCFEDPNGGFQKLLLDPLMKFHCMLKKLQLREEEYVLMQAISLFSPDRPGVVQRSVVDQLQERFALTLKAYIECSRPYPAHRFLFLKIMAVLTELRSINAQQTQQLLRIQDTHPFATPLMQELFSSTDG

As for `CCCCCC1Nc2cc(C(F)(F)F)c(S(N)(=O)=O)cc2S(=O)(=O)N1` (configuration not stated), the activity, negative = cell killing in experiment [1] (setting [4]) was -8.57%; in experiment [1] (setting [5]), -19.1%; in experiment [1] (setting [6]), -6.63%. Besides, the Potency entry in the experiment with astro is “inactive”.
In the case of `CO[C@@]1(NC(=O)CSC[C@@H](N)C(=O)O)C(=O)N2C(C(=O)O)=C(CSc3nnnn3C)CS[C@@H]21`, the activity, negative = cell killing in experiment [1] (setting [4]) is -3.3%; in experiment [1] (setting [5]), -19.7%; in experiment [1] (setting [7]), -20.1%; in experiment [1] (setting [6]), -4.96%. For the same compound, in the experiment with astro, the Potency entry is “inactive”.
Turning to `CN1C(=O)c2ccccc2C1=O`, the activity, negative = cell killing was -18.9% in experiment [1] (setting [8]), -9.87% in experiment [1] (setting [9]), -20.8% in experiment [1] (setting [10]) and 6.36% in experiment [1] (setting [11]). In addition, the Potency entry in the experiment on astro was “inactive”. The max response in experiment [2] is 0.847%. The compound was classed as inactive in experiment [3].
Consider `CC(=O)Nc1c(I)c(NC(C)=O)c(I)c(C(=O)O)c1I`, for which the activity, negative = cell killing was -4.92% in experiment [1] (setting [4]), -9.58% in experiment [1] (setting [5]), -18.7% in experiment [1] (setting [7]) and -9.62% in experiment [1] (setting [6]). In the experiment with astro, the Potency entry was “inactive”.
For the compound `CCOC(=O)NNc1nncc2ccccc12`, the values for the activity, negative = cell killing in experiment [1] (setting [4]), in experiment [1] (setting [5]) and in experiment [1] (setting [6]) were -5.14%, -7.16% and -13.4%, respectively. Moreover, the Potency result in the experiment on astro is “inactive”.
In the same order, the values of `C[N+]1(CC2COC(c3ccccc3)(c3ccccc3)O2)CCCCC1` (configuration not stated) are -10.9%, -20.2%, -16.6% and “inactive”.
For `OC[C@]1(O)OC[C@@H](O)[C@H](O)[C@@H]1O`, in that order: 6.45%, -1.03%, 12.8% and “inactive”.
For `O=C(O)[C@@H](O)[C@H](O)[C@H](O)[C@@H](O)C(=O)O`, in that order: -15.2%, 6.93%, -6.4% and “inactive”.
Take `CC1CC(=O)NN=C1c1ccc(NCC(C)(C)NCC(O)COc2cc(Cl)ccc2C#N)cc1` (configuration not stated): the activity, negative = cell killing is -23.3% in experiment [1] (setting [4]) and -27.2% in experiment [1] (setting [5]). For the same compound, the Potency in experiment [1] (tumour line A) was 1.78 µM (active). Further, in the experiment with astro, the Potency result was “inactive”.
Turning to `O=C(COCCOCCOCC(=O)Nc1c(I)cc(I)c(C(=O)O)c1I)Nc1c(I)cc(I)c(C(=O)O)c1I`, the activity, negative = cell killing was -4.03% in experiment [1] (setting [4]), -4.14% in experiment [1] (setting [5]) and 15.8% in experiment [1] (setting [6]). In the experiment with astro, the Potency entry is “inactive”.
As to `C[C@@H](C1=C(CCN(C)C)Cc2ccccc21)c1ccccn1`, the activity, negative = cell killing is -18.9% in experiment [1] (setting [4]) and -5.63% in experiment [1] (setting [6]). Moreover, the Potency in experiment [1] (tumour line A) is 17.8 µM (active). In the experiment on astro, the Potency entry is “inactive”.
On to `CC1(C)S[C@@H]2[C@H](NC(=O)C(c3ccccc3)S(=O)(=O)O)C(=O)N2[C@H]1C(=O)O` (some centres not stated), for which the figures for the activity, negative = cell killing in experiment [1] (setting [4]), in experiment [1] (setting [5]) and in experiment [1] (setting [6]) were -7.89%, -16.5% and 4.53%, respectively. In addition, the Potency entry in the experiment with astro was “inactive”.
In the same order, the values of `CCOC(=O)c1ccc(OCCN2C[C@H](O)[C@@H](O)[C@H](O)[C@H]2CO)cc1` are 0.0726%, -4.04%, 1.63% and “inactive”.
Regarding `C=CCOc1cc(Cl)ccc1C(=O)NCCN(CC)CC`, the activity, negative = cell killing in experiment [1] (setting [4]) is -22.9%; in experiment [1] (setting [6]), 2.19%. For the same compound, the Potency in experiment [1] (tumour line A) is 10 µM (active). In addition, the Potency entry with astro is “inactive”.
With `CCN(CC)CCNC(=O)c1ccc(NS(C)(=O)=O)cc1`, the activity, negative = cell killing was -2.38% in experiment [1] (setting [4]), -14.7% in experiment [1] (setting [5]) and -3.28% in experiment [1] (setting [6]). Moreover, the Potency result with astro was “inactive”.
For `CC(CCc1ccc2c(c1)OCO2)NN` (configuration not stated), in that order: -11.1%, -1.96%, -0.872% and “inactive”.
In the same order, the values of `COc1cc(C(=O)NC2CCCNC2)cc(OC)c1OC` (configuration not stated) are -2.35%, -10.6%, 15.7% and “inactive”.
With `Nc1c(NC/C=C\COc2cc(CN3CCCCC3)ccn2)c(=O)c1=O`, the activity, negative = cell killing is -4.69% in experiment [1] (setting [4]), -28.9% in experiment [1] (setting [5]) and 3.18% in experiment [1] (setting [6]). For the same compound, in the experiment on astro, the Potency entry is “inactive”.
Regarding `c1ccc2occc2c1`, the activity, negative = cell killing in experiment [1] (setting [8]) was -19.3%; in experiment [1] (setting [9]), -4.88%; in experiment [1] (setting [10]), -16%; in experiment [1] (setting [11]) it was 4.01%. The Potency result with astro is “inactive”. Moreover, the max response in experiment [2] is 2.28% and 7.63% and -1.22%.
With `Brc1ccccc1-c1ccccc1`, the activity, negative = cell killing in experiment [1] (setting [8]) is -21.1%; in experiment [1] (setting [9]) it was -9.1%; in experiment [1] (setting [10]), -21.1%; in experiment [1] (setting [11]), 6.63%. Also, in the experiment with astro, the Potency entry was “inactive”. The max response in experiment [2] was 13.4%. Also, in experiment [3], the call was inactive.
On to `C1=CC2C3C=CC(C3)C2C1` (configuration not stated), for which the activity, negative = cell killing was -19.8% in experiment [1] (setting [8]), -14.6% in experiment [1] (setting [9]), -19.1% in experiment [1] (setting [10]) and 15.3% in experiment [1] (setting [11]). In the experiment with astro, the Potency result was “inactive”. The max response in experiment [2] is 2.57%. The result in experiment [3] was inactive.

Source of the values: PubChem BioAssay (NCATS).
